High-throughput results deposited in PubChem BioAssay by The Scripps Research Institute Molecular Screening Center.
This is a sample that favours compounds with a hit; in the whole collection about 4.8% have one here.
hgDAF-12 ag: activates the H. glycines DAF-12 receptor ligand-binding domain. HEK293 GAL4-hgDAF12 UAS-luciferase reporter, agonist luminescence; normalized to butyrate control. activation, % at 6.8 µM. 370,000 tested, 1.8% active. AID 687014;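 active = activation above a cutoff set at the mean of all screened compounds plus 3 SD, cut at about 10% in these data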;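 note: 0% = DMSO wells and 100% = sodium butyrate wells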
DAX1 inh-1: blocks DAX1 repression of SF-1 activated StAR promoter; inhibition, % at 6.8 µM; HEK293T StAR-luciferase reporter, SF-1/DAX-1 repression relief; 370,000 tested, 1.1% active;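 active = inhibition above the mean over all tested compounds plus 3 SD, cut at about 3.6% in these data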;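 note: 0% = DAX-1 cells with DMSO and 100% = cells lacking DAX-1 with DMSO; higher inhibition means more luminescence from relief of DAX-1 repression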
DAX1 inh-2: inhibits human nuclear receptor DAX1; 340,000 tested, 0.99% active; inhibition, % at 6.75 µM; HEK293 Gal4-DAX1 luciferase reporter, luminescence;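 active = inhibition above the mean over all tested compounds plus 3 SD, cut at about 4.2% in these data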;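 note: 0% = DAX1-transfected cells with DMSO and 100% = empty-vector control cells with DMSO; inhibition shows as a rise in luminescence from relieved DAX1 repression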
Target sequence (P51843 207-470 limits assumed): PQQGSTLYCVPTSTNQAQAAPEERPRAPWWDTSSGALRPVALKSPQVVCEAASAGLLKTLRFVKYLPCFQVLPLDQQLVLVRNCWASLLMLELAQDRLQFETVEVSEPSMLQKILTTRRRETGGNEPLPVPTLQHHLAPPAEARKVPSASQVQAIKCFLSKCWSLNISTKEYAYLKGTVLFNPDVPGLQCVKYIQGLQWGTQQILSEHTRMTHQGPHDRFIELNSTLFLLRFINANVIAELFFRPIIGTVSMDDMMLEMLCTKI
SMARCA2 act: increases SMARCA2 function in MMTV reporter cells | 370,000 tested, 1% active | AID 652017 | MG213 cells, MMTV-luciferase reporter, dexamethasone, overnight | activation, % at 9.1 µM; in the data active = activation above about 7.8%;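 note: 0% = vehicle wells and 100% = reference activator wells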
hcDAF-12 act: H. contortus DAF-12 activation, primary screen; HEK293 hcDAF-12 lit1-tk-luc reporter, luminescence; 0% DMSO, 100% Δ7-dafachronic acid; 370,000 tested, 1.4% active; AID 652067; activation, % at 6.8 µM;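 active = activation above the mean of all tested compounds plus 3 SD, cut at about 5.5% in these data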;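 note: 100% = response to 3 µM Δ7-dafachronic acid high control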
ssDAF-12 act: S. stercoralis DAF-12 activation, primary screen; 370,000 tested, 1% active; activation, % at 6.8 µM; HEK293 ssDAF-12/GRIP1 lit1-tk-luc reporter, luminescence; % of 3 µM dafachronic acid response; AID 652126;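 active = activation above the mean over all tested compounds plus 3 SD, cut at about 0.9% in these data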;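 note: 0% = DMSO-only wells and 100% = 3 µM delta7-dafachronic acid wells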
* marks the source's active call; other numbers are inactive results; . = no result shown.

SMILES | hgDAF-12 ag | DAX1 inh-1 | DAX1 inh-2 | SMARCA2 act | hcDAF-12 act | ssDAF-12 act
O=C(O)c1ccccc1NC(=O)C1CCN(S(=O)(=O)c2ccc3c(c2)OCCO3)CC1 | 2 | 1 | 0 | -2 | 0 | -1
Cc1cc(C)cc(OCC(=O)OCC(=O)NC2CCCCCCC2)c1 | 2 | 4.3* | 2 | -1 | 0 | -1
O=C(CC1C[C@H](C(=O)N2CCOCC2)[C@@]2(CCC3CCCC3)c3[nH]c4ccccc4c3CCN2C1=O)NCCC1=CCCCC1 (stereo not given in full) | 0 | 3 | 0 | -3 | 1 | 0
CCC(CC)NC(=O)CO/N=C/c1ccc(Cl)cc1Cl | 0 | -1 | -1 | 7.9* | 1 | -1
COc1ccc2nc(-c3ccccc3)[nH]c2c1 | 13* | 4 | 1 | 5 | 5 | 0
CC(=O)c1csc(Nc2ccccc2Cl)n1 | 7 | 0 | 8.7* | 2 | 1 | -1
CC(O)CNc1nc2c(c(=O)n(C)c(=O)n2C)n1CCc1ccccc1 (stereo not given) | -1 | -1 | -1 | -2 | -4 | -2
N#Cc1ccc2nc(-c3ccc(CN4CCC5(CC4)CNc4ccccc45)cc3)c(-c3ccccc3)nc2c1 | 0 | -1 | . | -2 | -1 | -1
CC(O)(c1ccccc1)c1nc(-c2cccc(C(=O)O)c2)cs1 (stereo not given) | 11* | 3 | . | -2 | 3 | 0
O=[N+]([O-])c1ccccc1N=NNc1ccccc1 | 3 | 0 | 0 | 0 | 3 | 1.6*
c1ccc2c(c1)Oc1cccc3cccc-2c13 | 1 | 0 | 4.3* | 0 | -1 | -1
CCCC[C@H]1C2CC(OC(=O)Nc3ccc4c(c3)OCO4)C(C2)[C@H]2CCCCN21 (stereo not given in full) | 8 | 0 | . | 3 | 0 | -2
COCCNc1cnn(-c2ccccc2)c(=O)c1Cl | 1 | 0 | 4.9* | -3 | 2 | -2
Cc1ccc(CN2CC=CCS2(=O)=O)cc1 | 1 | 2 | . | -7 | -1 | -1
Cc1n[nH]c(C)c1S(=O)(=O)N1CCCC(C(=O)N2CCc3ccccc32)C1 (stereo not given) | 0 | 0 | -1 | -5 | 2 | 1.9*
C=CCCC[C@H]1OC(=O)[C@H](C)NC(=O)[C@H](C(C)C)NC(=O)[C@@H]2CCCN2C(=O)[C@H](Cc2ccccc2)OC(=O)[C@@H](C(C)C)N(C)C(=O)[C@H](C(C)C)NC(=O)C1(C)C | -4 | -2 | . | -3 | -2 | -1
CC1CCc2nc(NC(=O)C3CCCO3)sc2C1 (stereo not given) | 12* | 3.7* | 1 | 2 | 6.5* | 1
CC(C)c1ccccc1NC(=O)[C@@H]1CCCN1S(=O)(=O)c1cccc2cccnc12 | -4 | . | . | . | -2 | -2
Cc1oncc1-c1csc(-c2ccccc2)n1 | 6 | 0 | 5.3* | 2 | 1 | -1
Cc1ccc(OCC(=O)c2c[nH]c3ccccc23)c([N+](=O)[O-])n1 | 4 | 2 | 3 | -1 | 6.3* | 1
N/C(=N/O)C(c1ccccc1)c1ccccc1 | 3 | 1 | -1 | 0 | 5.8* | 0
CCOC(=O)/C(=N\Nc1ccc(OC)cc1)c1csc(Nc2ccccc2)n1 | 2 | -1 | -1 | 7.8* | 1 | -1
Cc1cccc(-n2nc(C)c3c(C(=O)O)cc(-c4cccs4)nc32)c1 | 2 | -1 | 4.6* | 1 | 0 | -1
COCCCN1C(=O)[C@H](CC(=O)NCc2ccc(OC)c(OC)c2)[C@]2(C(=O)OC)CCCCC=C12 | 0 | 0 | . | -3 | 4 | -1
CCOC(=O)c1ccc2[nH]c3ccccc3c2c1 | 11* | 1 | 8.0* | 3 | 3 | 0
SMILES | hgDAF-12 ag | DAX1 inh-1 | DAX1 inh-2 | SMARCA2 act | hcDAF-12 act | ssDAF-12 act
CCOC(=O)[C@@]12CN(C(=O)OC(C)(C)C)CC=C1N(Cc1ccc(OC)cc1)C(=O)[C@H]2CC(=O)NCCc1ccccc1OC | 1 | 0 | . | -4 | -2 | -2
COCc1cc(=O)n2[nH]c(C)c(-c3ccc(Cl)cc3)c2n1 | 13* | -2 | 0 | -5 | 0 | -1
CCOC(=O)[C@@]12CCCC=C1N(CCc1ccc(Cl)cc1)C(=O)[C@H]2CC(=O)NCC12CC3CC(CC(C3)C1)C2 | 3 | -1 | . | -5 | -1 | -1
Cc1cc(C)c2nc(N)sc2c1 | 3 | 0 | -1 | 3 | 3 | -1
CCOC(=O)c1sc2nc(CC(=O)OC)nc(N3CCN(c4ccc(OC)cc4)CC3)c2c1C | -2 | -2 | -1 | -1 | -3 | -1
COc1ccc(CCNC(=O)C/C(C)=N/NC(=O)C23CC4CC(CC(C4)C2)C3)cc1OC | 7 | 2 | 1 | 2 | 2 | 0.9*
Cc1ccc(-n2c(SCC(=O)Nc3cccc4ccccc34)nnc2-c2cccs2)cc1 | -2 | -1 | . | 2 | 0 | -1
COc1ccc(S(=O)(=O)N2Cc3ccccc3CC2C(=O)Nc2nccs2)cc1OC (stereo not given) | 8 | 2 | 1 | 5 | 5 | 1
NC(=O)[C@@H]1CCCN1C(=O)[C@@H](Cc1ccccc1)NC(=O)[C@H]1O[C@@H](n2ccc(N)nc2=O)[C@H](O)[C@@H]1O | -1 | 0 | . | -2 | 2 | -1
COc1ccc(-c2nc(CN3CCN(Cc4ccccc4)CC3)c(C)o2)cc1 | 0 | 0 | 3 | -3 | -1 | -1
COc1ccc(N2C(=O)c3n[nH]c(C(C)C)c3C2c2ccc(C)cc2)cc1 (stereo not given) | 1 | 0 | . | 1 | -1 | -1
COC(=O)c1cc2c(c3c4ccccc4n(S(=O)(=O)c4ccc(OC)cc4)c13)C(=O)N(Cc1ccco1)C2 | -2 | -2 | . | 1 | 0 | -1
O=C(Nc1ccc(F)cc1F)c1cc(-c2ccc(Cl)cc2)nc2ccccc12 | 1 | 0 | . | 0 | -1 | -1
COc1cccc(-c2cc3nc(NCc4cccnc4)n(C)c(=O)c3s2)c1 | 9 | 2 | . | 2 | 5 | 1.0*
CN(C(=O)c1cc(-c2ccc3c(c2)OCO3)on1)c1ccccc1 | 11* | 1 | 3 | 1 | 3 | 0
O=C(OC12CCCN(C1)/C(=C/c1cccc(Cl)c1)C2)c1ccco1 (stereo not given) | -1 | 2 | . | -4 | -1 | -1
CCOC(=O)[C@]12CCCC3=C1N(CCC3)C(=O)[C@@H](CC(=O)N1CCCC1)C2 | -3 | 0 | . | 0 | -2 | -1
c1ccc(-n2nnc(-c3nccs3)n2)cc1 | 10 | 3 | 1 | 6 | 4 | 0
CCOC(=O)c1c(C)[nH]c(C(C)=NNC(=O)c2cccs2)c1C | 12* | 4.0* | 1 | 5 | 1 | -1
Nc1cc2ccccc2cc1NS(=O)(=O)N1CCCCC1 | -1 | 0 | . | -2 | 1 | 0
O=C(C1=NN[C@@H]2C(=O)N(c3cccc(C(F)(F)F)c3)C(=O)[C@H]12)c1cnccn1 | 0 | 0 | 7.3* | -1 | 0 | -1
CCCC(=O)OC12CCCN(C1)/C(=C/c1ccc(C#N)cc1)C2 (stereo not given) | 2 | 0 | . | -4 | 0 | -1
